# Results taken from PubChem BioAssay (NCATS).
# Inconclusive results are not listed. Unmarked numbers belong to inactive results. Activity calls are given as the source filed them. Calls follow the shape of the dose curve; as a rule, active = well fitted inhibition curve with a large enough effect; inconclusive = small, poorly fitted or top-dose-only effect; inactive = flat fitted curve, though single readings scatter.
# Test system: HEK293
# Assay: Cytotoxic Profiling of Annotated Libraries Using Quantitative High-Throughput Screening (AID 1296008); also: nearly all actives have a fitted effect of over 60% in size
# Details: Five cell lines viability, CellTiter-Glo ATP luminescence, 48-72 h; max response: stronger effect = lower value
# From the text: Cell-based phenotypic screening is a commonly used approach to discover biological pathways, novel drug targets, chemical probes and high-quality hit-to-lead molecules. Many hits identified from high-throughput screening campaign are ruled out through a series of follow-up potency, selectivity/specificity, and cytotoxicity assays. Prioritization of molecules with little or no cytotoxicity for a more in-depth downstream evaluation influence the future direction of projects, so cytotoxicity profiling of the screening libraries at early stage is essential for increasing the likelihood of candidate success. […] For the annotated library, we also examined the primary targets and mechanistic pathways regularly associated with cell death. To our knowledge, this is the first study to use high-throughput screening to profile large libraries for cytotoxicity assessment in both normal and cancer cell lines. In summary, the results generated here constitutes a valuable resource for the scientific community and provides insight on identifying cytotoxic compounds with particular mechanisms of action, and prioritizing compounds with suitable cytotoxicity profile for further evaluation.
# A pintool (Kalypsys) was used to transfer 23 nL of compound solution to the 1536-well assay plates. After 48 or 72 hr incubation at 37 degree Celsius, 5% CO2 and 95% humidity, 2.5 uL of CellTiter-Glo (Promega) was dispensed into each well using a dispenser (Aspect Automation, St. Paul, MN) with solenoid valves (Lee Valves, Westbrook CT). Plates were left at room temperature for 10 min before imaging the ATP-coupled luminescence using a ViewLux microplate imager (PerkinElmer, Waltham, MA).
# % is scaled to controls: 0 for no effect and ±100 for the full control effect.
SMILES,max response,outcome
C=C1C(=O)O[C@@H]2CC(C)=C([C@@H](C)CCCOC(C)=O)[C@@H](O)[C@H]12,1.32%,–
Cc1cc(CNC(=O)c2cc(C(=O)NCc3ccc(F)c(C)c3)ncn2)ccc1F,1.88%,–
COc1cc(O[C@@H]2O[C@H](CO[C@H]3OC[C@](O)(CO)[C@H]3O)[C@@H](O)[C@H](O)[C@H]2O)cc(OC)c1O,0.643%,–
CC1(C)CC[C@]2(C(=O)O)CC[C@]3(C)C(=CCC4[C@@]5(C)C[C@H](O)[C@H](O[C@@H]6O[C@H](CO)[C@@H](O)[C@H](O)[C@H]6O)[C@@](C)(CO)C5[C@H](O)C[C@]43C)[C@@H]2C1 (stereo not given in full),0.861%,–
CC1=C2C[C@@]3(C)[C@@H](CCC[C@@H]3C)C[C@@]2(O)OC1=O,-2.55%,–
C/C1=C\CC(C)(C)/C=C/C/C(C(=O)O)=C/CC1,-13.3%,–
C=C[C@H]1[C@H](O[C@@H]2O[C@H](CO)[C@@H](O)[C@H](O)[C@H]2O)OC=C(C(=O)OC)[C@H]1CCO,2.87%,–
CCN1CCN(C(=O)N[C@@H](C(=O)N[C@@H]2C(=O)N3[C@@H]2SC(C)(C)[C@@H]3C(=O)O)c2ccccc2)C(=O)C1=O,-6.17%,–
CN1CCc2cc(Cl)c(O)cc2[C@@H](c2cccc3c2OCC3)C1,-11.4%,–
C=C1C[C@]23C[C@H]1CC[C@H]2[C@]1(C)CC[C@H](O)[C@@](C)(C(=O)O)[C@H]1[C@@H]3C(=O)O,0.167%,–
CC(=O)/C=C/C1C(C)CC(O[C@@H]2O[C@H](CO)[C@@H](O)[C@H](O)[C@H]2O)CC1(C)C (stereo not given in full),3.69%,–
CC(=O)/C=C/[C@H]1[C@](C)(O)[C@@H](O)[C@H](O)C2C(C)(C)CCC[C@@]21C (stereo not given in full),-5.03%,–
O=C(/C=C/c1ccccc1)OC[C@H]1O[C@@H](OC(=O)c2cc(O)c(O)c(O)c2)[C@H](O)[C@@H](O)[C@@H]1O,4.27%,–
O=C(O)c1cc(O[C@@H]2O[C@H](CO)[C@@H](O)[C@H](O)[C@H]2O)ccc1O,-8.21%,–
C=C1C(O)CC2C(C(=O)O)=COC(OC3OC(CO)C(O)C(O)C3OC(=O)/C=C\c3ccc(O)cc3)C12 (stereo not given),-11.5%,–
C=C1CC[C@@H]2[C@](C)(CO)[C@H](O[C@@H]3O[C@H](CO)[C@@H](O)[C@H](O)[C@H]3O)CC[C@@]2(C)[C@@H]1C/C=C1/C(=O)OC[C@H]1O,-5.74%,–
CC(C)(O)C(O)C(=O)OCc1ccc(O[C@@H]2O[C@H](CO)[C@@H](O)[C@H](O)[C@H]2O)cc1 (stereo not given in full),2.94%,–
CC(C)(O)[C@@H]1CC[C@]2(CO)[C@@H](O)CC[C@](C)(O)[C@H]2[C@@H]1O[C@@H]1O[C@H](CO)[C@@H](O)[C@H](O)[C@H]1O,1.77%,–
C[C@@H]1O[C@@H](O[C@H]2[C@H](O[C@H]3[C@H](O[C@H]4CC[C@@]5(C)C(CC[C@]6(C)C5CC=C5[C@@H]7CC(C)(C)C[C@@H](O)[C@]7(C)CC[C@]56C)[C@@]4(C)CO)O[C@H](C(=O)O)[C@@H](O)[C@@H]3O)O[C@H](C(=O)O)[C@H](O)[C@@H]2O)[C@H](O)[C@H](O)[C@H]1O (stereo not given in full),-6.47%,–
C[C@@H]1CC[C@]2(C(=O)O)CC[C@]3(C)C(=CCC4[C@@]5(C)C[C@@H](O)[C@@H](O)C(C)(C)C5CC[C@]43C)C2[C@]1(C)O (stereo not given in full),–,inactive

SMILES,max response,outcome
O=C(Nc1ccc(N2CCC(C(=O)N3CCOCC3)CC2)cc1)c1cnc(Oc2ccccc2)nc1,-17.8%,–
Nc1ccc(-n2nc(C(F)(F)F)cc2C(F)(F)F)cc1,-3.16%,–
C/C=C1\[C@H](O[C@@H]2O[C@H](CO)[C@@H](O)[C@H](O)[C@H]2O)OC=C(C(=O)OCCc2ccc(O)cc2)[C@H]1CC(=O)OCCc1ccc(O)cc1,-2.9%,–
OC[C@H]1O[C@@H](OCc2ccccc2)[C@H](O)[C@@H](O)[C@@H]1O,-5.26%,–
CC(O)CCc1ccc(O[C@@H]2O[C@H](CO)[C@@H](O)[C@H](O)[C@H]2O)cc1 (stereo not given in full),3.66%,–
COC(=O)C(CC1CCCC1)c1ccc(S(C)(=O)=O)cc1 (stereo not given),0.176%,–
C=C1CCC2C(C)(C)CCC[C@]2(C)[C@H]1CC/C(C)=C/C(=O)O (stereo not given in full),-1.43%,–
C[C@@H]1O[C@@H](O[C@H]2[C@H](O[C@H]3[C@H](O[C@H]4CC[C@@]5(C)C(CC[C@]6(C)C5CC=C5[C@@H]7CC(C)(C)C[C@@H](O)[C@]7(C)CC[C@]56C)[C@@]4(C)CO)O[C@H](C(=O)O)[C@@H](O)[C@@H]3O)O[C@H](CO)[C@H](O)[C@@H]2O)[C@H](O)[C@H](O)[C@H]1O (stereo not given in full),-3.77%,–
Cc1ccc(-c2c(-c3nn(C)c4ncnc(N5CC[C@H](N6CCCCC6)C5)c34)cnn2C)cc1,-5.54%,–
COc1ccc(C2COc3cc(O)ccc3C2)c(O)c1OC (stereo not given),-9.14%,–
O=C(OC[C@H]1O[C@@H](Oc2ccccc2CO)[C@H](O)[C@@H](O)[C@@H]1O)c1ccccc1,0.13%,–
C[C@@H]1O[C@@H](O[C@H]2[C@H](OC(=O)[C@]34CCC(C)(C)C[C@H]3C3=CCC5[C@@]6(C)C[C@@H](O)[C@@H](O)[C@@](C)(CO)C6[C@H](O)C[C@@]5(C)[C@]3(C)CC4)OC[C@H](O)[C@@H]2O)[C@H](O)[C@H](O)[C@H]1O[C@@H]1OC[C@@H](O)[C@H](O[C@H]2O[C@H](C)[C@@H](O)[C@H](O)[C@@H]2O)[C@H]1O (stereo not given in full),-0.607%,–
CCC(C)/C=C(C)/C=C/C1=CC2=C(Cl)C(=O)C(C)(OC(C)=O)C(=O)C2=CN1C(CCCN=C(N)N)C(=O)O (stereo not given),3%,–
CC1(C)CCC2(C(=O)O)C(O)CC3(C)C(=CCC4C5(C)CCC(OC6OC(CO)C(O)C(O)C6OC6OC(CO)C(O)C(O)C6OC6OCC(O)(CO)C6O)C(C)(C)C5CCC43C)C2C1 (stereo not given),-13.6%,–
O=C(O)Cc1cn([C@@H]2O[C@H](CO)[C@@H](O)[C@H](O)[C@H]2O[C@@H]2O[C@H](CO)[C@@H](O)[C@H](O)[C@H]2O)c2ccccc12,2.13%,–
O=C(O)CC1CCC(c2ccc(-c3ccc(Nc4ccc(C(F)(F)F)nc4)cn3)cc2)CC1 (stereo not given),-8.47%,–
O=C(OC[C@H]1O[C@H](O[C@H]2CO[C@H](CO)[C@@H](O)[C@@H]2O)[C@H](O)[C@@H](O)[C@H]1O)c1ccccc1,–,inactive
CCOc1ncc(S(=O)(=O)N2CCN(CC)CC2)cc1-c1nc2c(CC)n(CCOC)nc2c(=O)[nH]1,-6.31%,–
N#CC1C(=O)N=C(c2cc(Cl)ccc2O)C=C1c1cc(OCc2ccccc2)cc(OCc2ccccc2)c1 (stereo not given),3.52%,–
CC(C)c1cc2c(c(O)c1O)[C@@]13CCCC(C)(C)C1[C@@H](O)[C@@H]2OC3=O (stereo not given in full),-8.48%,–
